Source: PubChem BioAssay AID2314 (National Center for Advancing Translational Sciences (NCATS), 2010)
Out of some 300,000 compounds screened, about 37,000 (12%) were called active. What follows is part of a selection rich in actives, with near analogues and random picks from the rest. A number with no mark means an inactive call. No stated cut-off is given here; in the data, active means max response mostly above about 13% (no sharp cut-off); inactive means mostly below about 14%.

Experiment: Cycloheximide Counterscreen for Small Molecule Inhibitors of Shiga Toxin; further: read at 38.3 µM for the half of the compounds with a filed dose; 0% is about no effect
Conditions: cell reporter, cycloheximide protein synthesis inhibition counterscreen; stronger effect = higher value

Row | SMILES | max response
1 | CC(C)CCOc1ccc(C(=O)C[N+]2(C)CCOCC2)cc1 | -6.71%
2 | CC(C)CC(CCc1ccccc1)OS(N)(=O)=O (stereo not drawn) | 2.53%
3 | Cc1nonc1NC(=O)CSc1nc2ccccc2cc1C#N | 29.2%
4 | COc1ccccc1C(=O)COC(=O)CNS(=O)(=O)c1ccc(NC(C)=O)cc1 | 3.07%
5 | COc1ccc(COC(=O)N/N=C(\C)CC(=O)Nc2ccc(Cl)cc2)cc1 | 12.4%
6 | O=C(c1cn(-c2ccccc2)nc1-c1cc2ccccc2oc1=O)N1CCOCC1 | 6.82%
7 | COc1ccc(CCNC(=O)c2c(C)nn(-c3ccccc3)c2Cl)cc1 | -2.65%
8 | O=C(Nc1cc2ccccc2oc1=O)C1CCCCC1 | 34.2% (active)
9 | Cc1ccc(CSc2nsc(C)c2C#N)cc1 | 22% (active)
10 | C=CCNC(=S)N/N=C/c1ccc(OCc2ccccc2)cc1 | -1.7%
11 | O=C(c1cnn2ccccc12)N1CCc2ccccc21 | 66.5% (active)
12 | O=C(Nc1cccnc1)c1cc2cc(Br)ccc2oc1=O | -1.47%
13 | CCN(CC)CCCNC(=O)c1cc2c(=O)[nH]c3ccc(C)cc3c2s1 | 0.225%
14 | CS(=O)(=O)N(CC(=O)N/N=C/c1ccccn1)c1ccc(Oc2ccccc2)cc1 | 8.35%
15 | CN(C)S(=O)(=O)c1cccc(NC(=O)COC(=O)C2(c3ccccc3F)CCCC2)c1 | -2.67%
16 | Cc1ccc(C(=O)N/C(=C\c2cn(S(=O)(=O)N(C)C)c3ccccc23)C(=O)N2CCCC2)cc1 | -4.36%
17 | O=S(=O)(Cc1nnnn1-c1ccc(Br)cc1)c1ccc(F)cc1 | -2.53%
18 | CC(=O)C1=C(O)C(=O)N(c2cccnc2)C1c1ccc([N+](=O)[O-])cc1 (stereo not drawn) | -2.81%
19 | Oc1ccc(-c2onc3ccc(Cl)cc23)cc1 | 15.4%
20 | NC1=NN(c2cccc(C(=O)O)c2)C(=O)C1 | 131% (active)
21 | CN(/C(=N/S(=O)(=O)c1cccs1)c1ccccc1)c1ccc(O)cc1 | 11.5%
22 | Cc1ccc(NC(=S)NCCN2CCOCC2)cc1 | -2.44%
23 | Cc1ccc(/C=C(\C#N)C(=O)Nc2cccc3ncccc23)o1 | -2.46%
24 | COc1ccc2oc(-c3cccc(NC(=O)CSc4ccc(Cl)cc4)c3)nc2c1 | 14.3% (active)
25 | CCn1c(=S)sc2c(=O)n(CC(=O)Nc3ccc(OC)cc3)c(C)nc21 | -0.488%

Row | SMILES | max response
26 | CNc1nc(Nc2ccc(C)c(Cl)c2)nc(N)c1[N+](=O)[O-] | 32.5% (active)
27 | CC(C)c1ccc(S(=O)(=O)NC2CCCC2)cc1 | -3.21%
28 | Nc1nonc1-n1nnc(C(=O)N/N=C/C2CCCCC2)c1-c1ccccc1 | -3.53%
29 | CC(=O)c1ccc(N2CCN(CC(O)c3ccccc3)CC2)cc1 (stereo not drawn) | 5.47%
30 | Cc1cc(/C=C2\SC(=O)N(C)C2=O)c(C)n1-c1cccc(C(=O)O)c1 | 10.2%
31 | CC[C@H](C)[C@H](NC(=O)[C@@H](N)CCC(=O)O)C(=O)N[C@@H](CC(C)C)C(=O)N[C@@H](CC(=O)O)C(=O)N[C@H](C(=O)N1CCC[C@H]1C(=O)N[C@@H](CO)C(=O)N[C@H](C(=O)O)[C@@H](C)O)C(C)C | 0.56%
32 | COc1ccc(CN(C(=O)CSc2nnc(-c3ccc(OC)c(OC)c3)o2)c2ccc(F)cc2)cc1 | -0.972%
33 | COc1cc(OC)cc(C(=O)Nc2ncc3c(n2)CC(C)(C)CC3=O)c1 | 9.17%
34 | CCN(C(=O)CN1C(=O)/C(=C/c2ccc(F)cc2)SC1=S)C1CCS(=O)(=O)C1 (stereo not drawn) | -13.6%
35 | Cn1sc(NC(=O)c2ccccc2)nc1=O | 9.66%
36 | O=C(NCCCn1ccnc1)c1cc(-c2ccccc2)on1 | 27.9% (active)
37 | CC(c1ccco1)N(C(=O)c1ccc(S(=O)(=O)N2CCCCC2)cc1)c1ccccn1 (stereo not drawn) | 15.1% (active)
38 | COc1ccccc1C(=O)N1CCN=C1SCc1cccnc1 | 0.58%
39 | C[n+]1ccc(C(=O)NCc2ccccc2)cc1 | -2.14%
40 | Cc1ccc(NNC(=O)C2CCC2)cc1C | -2.16%
41 | CCn1nnnc1SCC(=O)c1ccc(C)cc1C | 56.3% (active)
42 | O=C(NCCc1ccc(Cl)cc1)C1CCCN1C(=O)NCc1ccccc1 (stereo not drawn) | -1.54%
43 | Cc1onc(-c2ccccc2)c1C(=O)Nc1ccccc1C#N | 3.86%
44 | COc1cc(C(=O)OC2CCOC2=O)c([N+](=O)[O-])cc1OC (stereo not drawn) | -5.93%
45 | CCn1c(SCC(=O)N(C)C2CCS(=O)(=O)C2)nnc1-c1cccs1 (stereo not drawn) | -1.86%
46 | Cc1ccc(NC(=O)Nc2cccc(C(F)(F)F)c2)nc1 | 9.81%
47 | CN(CCc1ccccc1)c1ccc([N+](=O)[O-])cn1 | 0.432%
48 | COc1ccc(-c2nnc(NC(=O)CS(=O)(=O)c3ccc(Cl)cc3)o2)c(OC)c1 | 13.7%
49 | Cc1cc(CNC(=O)c2cccc([N+](=O)[O-])c2)c2ccccc2n1 | 18.3%
50 | CN(C(=O)CN1C(=O)/C(=C/c2ccc(Cl)cc2)SC1=S)C1CCS(=O)(=O)C1 (stereo not drawn) | -10.5%

Row | SMILES | max response
51 | Cc1cc(C(=O)Nc2c(C)nn(Cc3ccccc3)c2C)on1 | -4.11%
52 | Cc1nnc2sc(-c3ccco3)nn12 | -2.36%
53 | O=C(Nc1nonc1-c1ccc(Cl)cc1)c1ccco1 | 7.55%
54 | CC(=O)c1cccc(S(=O)(=O)N2CCC(n3nnc4cc(F)ccc43)CC2)c1 | -0.975%
55 | Cc1ccc(OCC(=O)Nc2nnc(-c3ccco3)s2)cc1 | -1.91%
56 | COc1ccc(C(=O)C2CN(C)CC2C(=O)c2ccc(OC)cc2)cc1 (stereo not drawn) | 19% (active)
57 | CC1CCCN(c2ccc(C(=O)NCCc3ccccc3)cn2)C1 (stereo not drawn) | 66.7% (active)
58 | COc1cc([N+](=O)[O-])cc([N+](=O)[O-])c1NC(=O)N1CCOCC1 | -3.17%
59 | COc1ccc(NS(=O)(=O)c2cc(NC(=O)/C=C/c3cc(OC)c(OC)c(OC)c3)ccc2N2CCCCC2)cc1 | -2.53%
60 | COc1ccc(Nc2nc(NCc3ccco3)nc(N/N=C/c3ccccc3Cl)n2)cc1 | 16.9% (active)
61 | Cc1ccc(Oc2cc(NC(=O)CCCn3nc(C)c([N+](=O)[O-])c3C)cc([N+](=O)[O-])c2)cc1 | 6.56%
62 | C=CCSc1nsc(NC(=O)Nc2cccc(C(C)=O)c2)n1 | 15.7% (active)
63 | COc1ccc(CSc2nnnn2-c2ccc(C(=O)O)cc2)cc1 | -3%
64 | Nc1nc(NC(=O)/C=C/c2ccccc2)nn1-c1ccccc1 | -0.981%
65 | CCN(CC)/[N+]([O-])=N/Oc1cc(O/[N+]([O-])=N/N2CCCC2CO)c([N+](=O)[O-])cc1[N+](=O)[O-] (stereo not drawn) | -2.07%
66 | Cn1c(SCC(=O)c2cccs2)nnc1-c1ccco1 | 29.8% (active)
67 | COc1ccc2[nH]cc(CCN3C(=O)c4ccc(C(=O)O)cc4C3=O)c2c1 | 21.7% (active)
68 | COc1ccccc1NC(=O)CCC(=O)OC(C)C(=O)c1ccccc1 (stereo not drawn) | -2.18%
69 | Cc1ccc(C(C)(C)C)c(OCCCCN2CCCC2)c1 | -1.44%
70 | O=C(COc1ccc2c3c(c(=O)oc2c1)CCC3)NC1CCCCC1 | 1.97%
71 | Cc1cc(C)cc(N(CCC#N)C(=O)CN2C(=O)NC3(CCCC3)C2=O)c1 | 1.6%
72 | O=c1[nH]nc(CSCc2ccccc2Cl)[nH]1 | -2.59%
73 | C/C(CC(=O)Nc1ccc(N(C)C)cc1)=N\NC(=O)c1ccccc1F | 38.4% (active)
74 | CCOC(=O)C(C)n1cnc2scc(-c3ccc(C)c(C)c3)c2c1=O (stereo not drawn) | -0.876%
75 | Cc1cccc(NS(=O)(=O)c2cc(Cl)ccc2Cl)n1 | -0.991%

Row | SMILES | max response
76 | CCOc1ccc2[nH]c(=O)c(CN(CCCO)S(=O)(=O)c3ccc(F)cc3)cc2c1 | -6.67%
77 | COc1ccc(C(=O)CCC(=O)Nc2cccnc2)c(OC)c1 | -5.23%
78 | c1ccc(CSc2ncnc3c2sc2nc(N4CCOCC4)c4c(c23)CCCC4)cc1 | -3.72%
79 | COc1ccc(C(=O)NNC(=O)c2cnccn2)cc1[N+](=O)[O-] | 1.13%
80 | Cc1ccc(-n2cc3ccc([N+](=O)[O-])cc3n2)cc1 | 46.9% (active)
81 | NS(=O)(=O)c1ccc(-c2ccc(/C=C3\SC(=O)NC3=O)o2)cc1 | -2.44%
82 | CCCCCCCCCCOC(=O)Cn1c(COc2ccc(C)cc2)[n+](C)c2ccccc21 | -4.67%
83 | CC(C)NS(=O)(=O)c1ccc(OCC(=O)Nc2ccc3c(c2)OCCO3)cc1 | 2.4%
84 | C/C(=N/NS(=O)(=O)c1ccccc1)c1ccc(NC(=O)C(F)(F)F)cc1 | 1.13%
85 | O=C(COc1ccccc1)N1CCc2ccccc2C1 | 28.7% (active)
86 | O=C(/C=C/c1ccc(Cl)c([N+](=O)[O-])c1)c1ccc(O)cc1 | 11.3%
87 | Cc1ccc(NC(=O)C2CC2c2ccccc2)cc1 (stereo not drawn) | 28.4% (active)
88 | CCn1c(SCc2cccc(C(=O)O)c2)nnc1-c1ccc(Cl)cc1 | -1.44%
89 | O=S(=O)(c1cccc(-c2nnc3n2CCCCC3)c1)N1CCOCC1 | -0.622%
90 | O=C(NCc1cc(F)cc(C(F)(F)F)c1)C1CCC(=O)N(C2CCCC2)C1 (stereo not drawn) | 25.3%
91 | COC(=O)CC(=O)N1CCN(c2ccc(Cl)c(Cl)c2)CC1 | 0.736%
92 | COC(=O)c1nc(NC(=O)c2ccccc2)n[nH]1 | -3.23%
93 | CCNC(=O)CC1C(=O)N(c2ccc(OC)cc2)C(=O)N1CCOC (stereo not drawn) | -2.06%
94 | COc1cccc(NC(=O)COc2cc(C)cc3oc(=O)cc(C)c23)c1 | -6.8%
95 | Cc1[nH]c2ccccc2c1/C=C(/C#N)C(=O)NC(C)C | 16.8% (active)
96 | COc1ccc(NC(=S)NC2CCS(=O)(=O)C2)cc1 (stereo not drawn) | -3.34%
97 | CCOC(=O)CSc1ccccn1 | -1.11%
98 | Cc1nc(-c2ccccc2)sc1-c1nc(-c2ccccc2)ncc1S(=O)(=O)c1ccccc1 | 1.01%
